The source of these data is PubChem BioAssay (EPA / NIEHS).

For orientation: AC50 means the concentration at which the activity in the assay is half-maximal.

Active and inactive are the calls of the source. Rule for the calls: active = hit-call score of the fitted dose curve at least 0.9, where 1 is the maximum; inactive = score below 0.9.

Read-out in the experiment: sulfotransferase 2A1 (SULT2A1), SULT2A1 (gene 6822)
Description: LTEA_HepaRG_SULT2A1: Life Technologies and Expression Analysis (LTEA) Assay for sulfotransferase 2A1 (SULT2A1) using HepaRG (AID 2283531). Conditions: mRNA level, 48 h; actives raise or lower the signal. How it is done:
LTEA_HepaRG is a cell based, multiplexed-readout assay that uses HepaRG, a human liver cell line, with measurements taken at 48 hours after chemical dosing on a 96-well plate.LTEA_HepaRG_SULT2A1 is one of 102 assay component(s) measured in the LTEA HepaRG cell culture assay. It is a marker of NR mediated transport.Data from the assay component LTEA_HepaRG_SULT2A1 was analyzed into 1 endpoint. This assay endpoint, LTEA_HepaRG_SULT2A1, was analyzed with bidirectional fitting relative to DMSO as the negative control and baseline of activity. Using a type of inducible reporter, measures of mRNA induction for gain or loss-of-signal activity can be used to understand regulation of transcription factor activity. To generalize the intended target to other relatable targets, this assay endpoint is annotated to the transferase intended target family, where the subfamily is sulfotransferase.
A total of 1060 chemcials from the ToxCast library were tested in eight-point concentration-response experiments. Cell culture and cytotoxicity assays were conducted at Thermo Fisher Scientific's Custom Services facility (Madison, WI). A single lot of human HepaRG cells (Thermo Fisher Scientific, Frederick, MD) was used for the cell culture experiments. 96-well format collagen type I coated plates of human HepaRG cells were prepared using established methods. Briefly, cryopreserved HepaRG cells were thawed, plated at a density of approximately 100,000 cells/well in HepaRG Thaw, Plate, and General Purpose media (HPRG770, Thermo Fisher Scientific), and incubated for 48 hours. 0.5% DMSO was selected as vehicle control to balance the requisite need of DMSO in HepaRG cultures to maintain differentiation (for example, baseline metabolism, proportions of hepatocytes vs. cholangiocytes), while enabling further hepatic receptor pathway activation (for example, PXR and CAR) in response to chemical exposure. 48 hours after plating, the culture medium was replaced with HepaRG Serum-Free Incudtion Media. Cells were exposed to each test chemical in duplicate and maintained in CO2 incubators for another 48 hours. Chemical plates were thawed to room temperature and 200x concentrations of treatment groups were prepared. 8-point conentration-reponse curves were made with the highest exposure at 100 uM, followed by half-log dilutions, all in 0.5% DMSO. Each test plate contained variouse controls, induction positive controls (1mM phenobarbital), cytotoxicity positive controls ([…] aflatoxin B1), vehicle controls (0.5% DMSO), and total lysis controls (0.5% DMSO). Cell morphology images were taken using an Essen IncuCyte FLR automated microscope, with six 96-well plates imaged in about 24 minutes. Images were captured and exported and JPEG files. Spent culture media was transfered to black-well plates for the LDH assay, and remaining media was sorted at -80 C for later use. Cells were treated with RLT buffer and frozen until shipped for gene expression analysis. Total RNA was isolated from the cell suspension in 75 uL of Buffer RLT (Qiagen, Germantown, MD 20874) by Quintiles/Expression Analysis (Durham, NC) using a custom isolation procedure. Total RNA from each plate well was transferred to a preamplification plate. Fluidigm's 96.96 Dynamic ArrayTM (Fluidigm, Amsterdam, the Netherlands) technology was used for gene expression analyses by quantitative reverse transcription polymerase chain reaction (qRT-PCR, performed by Quintiles/Expression Analysis, Durham, NC)89. Standard TaqManTM Assays (Applied Biosystems/ThermoFisher Scientific, Foster City, CA) were used to assess the expression of 93 genes selected based on their selectivity and sensitivity to important hepatic receptors known to be modulated by environmental chemicals; importance in human hepatocyte functionality; and hepatotoxicity. […]
For the molecule `Cn1c(=O)c2[nH]cnc2n(C)c1=O`, the molecule was classed as inactive. On the same count and under the same terms, for `O=C(O)c1ccc2c(c1)nc(C(=O)NC1CCN(C3CC3)CC1)n2Cc1cc(-c2ccc(Cl)s2)on1` the value was “inactive”. `CCCCN1C(=O)[C@@H]([C@H](O)C2CCCCC2)NC(=O)C12CCN(Cc1ccc(Oc3ccc(C(=O)O)cc3)cc1)CC2`: the AC50 was 3.91 µM (active). Consider `CCOC(N)=O`, for which the molecule was called inactive. On the same count and under the same terms, the entry for `O=C(NO)C1(NS(=O)(=O)c2ccc(Oc3ccc(F)cc3)cc2)CCOCC1` is “inactive”. As to `COc1cc2c(c(OC)c1OC)-c1ccc(OC)c(=O)cc1[C@@H](NC(C)=O)CC2`, the AC50 is 0.181 µM (active).

As for `COS(C)(=O)=O`, the outcome was inactive. Still for that read-out and setting: the entry for `NNC(=O)c1ccncc1` is “inactive”. As for `CCCCCOC(C)=O`, the outcome was inactive. The same measure, in the same setting: the entry for `NC(=O)N(O)[C@@H]1COc2cc(OCc3ccccc3)ccc21` is “inactive”; for `O=C1CN(N=Cc2ccc([N+](=O)[O-])o2)C(=O)N1` it is “inactive”. Still for that read-out and setting: for `OC[C@H]1O[C@@H]2O[C@H]3[C@H](O)[C@@H](O)[C@@H](O[C@H]4[C@H](O)[C@@H](O)[C@@H](O[C@H]5[C@H](O)[C@@H](O)[C@@H](O[C@H]6[C@H](O)[C@@H](O)[C@@H](O[C@H]7[C@H](O)[C@@H](O)[C@@H](O[C@H]1[C@H](O)[C@H]2O)O[C@@H]7CO)O[C@@H]6CO)O[C@@H]5CO)O[C@@H]4CO)O[C@@H]3CO` the value was “inactive”. As for `CCc1cccc(CC)c1N`, the molecule was called inactive. Same read-out and setting: for `OC(CCl)CCl` the value was “inactive”; for `Cn1cc[nH]c1=S`, “inactive”; for `CC(=O)c1ccccc1`, “inactive”. On the same count and under the same terms, the entry for `OCc1ccccc1` is “inactive”; for `C=CN1CCCC1=O` it is “inactive”; for `O=C(O)c1cccc(C[C@@H]2COc3ccc(OCc4nc5cc(F)ccc5s4)cc3[C@@H]2O)c1` it is “inactive”. Same read-out and setting: for `Nc1ccn([C@@H]2O[C@H](CO)[C@@H](O)[C@@H]2O)c(=O)n1` the value was “inactive”; for `Cc1ncc([C@@H](CCCCCCc2ccc3c(n2)NCCC3)CC(=O)O)cn1`, “inactive”. For the molecule `CCCCCCCC/C=C\CCCCCCCC(=O)OC[C@@H](O)[C@H]1OC[C@H](O)[C@H]1O`, the call was inactive. Same read-out and setting: for `CCCC(CCC)C(=O)O` the value was “inactive”. Consider `C=CCc1cc(S(=O)(=O)c2ccc(O)c(CC=C)c2)ccc1O`, for which the AC50 was 81.2 µM (active). The same measure, in the same setting: the figure for `CCCOc1ccc(S(=O)(=O)N2CCN(CC)CC2)cc1-c1nc2c(CC)n(Cc3ccccn3)nc2c(=O)[nH]1` is 18.1 µM (active). Turning to `NC(N)=O`, the result was inactive. The same measure, in the same setting: the entry for `CCOc1ccc2[nH]cc(C(=O)NCc3ccccc3)c(=O)c2n1` is “inactive”; for `NC(=O)NN=Cc1ccc([N+](=O)[O-])o1` it is “inactive”. On the same count and under the same terms, the entry for `CCc1ccc(O)c(C(C)(C)C)c1` is “inactive”. Take `CC(C)CCCCCCOC(=O)C1CCCCC1C(=O)OCCCCCCC(C)C` (stereo not given): the half-maximal activity concentration (AC50) was 9.92 µM (active).

`Cc1nc(-c2ccccn2)ncc1C(=O)Nn1cc(C)c2cc(F)ccc21`: the molecule was called inactive.

`Cc1ccc(S(=O)(=O)NC(=O)NN2CCCCCC2)cc1`: the molecule was classed as inactive. On to `COc1cc(C(C)C)c2c(c1)S(=O)(=O)N(COc1cc(=O)n3cccc(OCCN4CCCCC4)c3n1)C2=O`, for which the AC50 was 23.7 µM (active).

Take `NC(=O)N1c2ccccc2C=Cc2ccccc21`: the result was inactive. Same read-out and setting: for `CCCCCCCCCCCCCCCCOS(=O)(=O)O` the value was “inactive”. On to `OCCNCCO`, for which the concentration at half-maximal activity (AC50) is 21.9 µM (active). For the molecule `CC[C@H](C)C(=O)O[C@H]1C[C@H](O)C=C2C=C[C@H](C)[C@H](CC[C@@H](O)C[C@@H](O)CC(=O)O)[C@H]21`, the outcome was inactive. For `c1ccc2ncccc2c1`, the outcome was inactive. On the same count and under the same terms, for `O=S(=O)(O)c1ccc(N=Nc2c(O)ccc3cc(S(=O)(=O)O)ccc23)cc1` the value was “inactive”; for `CC1(C)C(=O)N(Cl)C(=O)N1Cl`, “inactive”.
